The values that follow come from PubChem BioAssay.

Each structure is given as a SMILES string. Active and inactive are the calls of the source.

Assay [1] deals with Plasmodium falciparum Sir2 (PF13_0152, Sir2A). In words: Plasmodium falciparum Sir2A binding compounds – biochemical, small-molecule microarray, 635 nm fluorescence, primary screen (AID 1098).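 Note: score merges spot fluorescence intensity with its signal-to-noise ratio.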 The note with it: fluorescence 635 nm, higher = more signal.
Assay [2] is described as follows: probe aDKK1 binding to arrayed compounds – biochemical, biotinylated probe, 635/667 nm fluorescence, primary screen (AID 1099).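 Note: score merges 667nm spot fluorescence with signal to noise across triplicate slides.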 The note with it: small-molecule microarray, higher = more signal.
A short description of assay [3]: probe aCHRDL2 binding to arrayed compounds – biochemical, biotinylated probe, 635/667 nm fluorescence, primary screen (AID 1100). To be noted: small-molecule microarray, higher = more signal.
A short description of assay [4]: change in splice reporter luminescence, either direction, cell-based, HEK293, spliceosome inhibition project, primary screen (AID 1101).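 Note: HEK293 cells carrying a splicing-competent luciferase reporter gene; test concentration not given here.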 The note with it: HEK293 splicing luciferase reporter, 24 h, higher = more signal, called active from +8 up or from −8 down. (In a reporter assay the amount or activity of a reporter protein is the signal.)
Assay [5] addresses Fibroblast growth factor 10 (Homo sapiens) (UniProt O15520). In words: compounds binding fibroblast growth factor 10 – biochemical, small-molecule microarray, 635 nm fluorescence, primary screen (AID 1102). The note with it: FGF10 binding, fluorescence 635 nm, higher = more signal.
Assay [6] concerns glycogen synthase kinase-3 (GSK3A per assay name; protocol says GSK3B). In words: compounds binding glycogen synthase kinase-3 – biochemical, small-molecule microarray, 635 nm fluorescence, GSK3A, primary screen (AID 1103). Note: the record names both GSK3A and GSK3B. The note with it: fluorescence 635 nm, higher = more signal.
The target of assay [7] is Epidermal growth factor receptor (Homo sapiens) (UniProt P00533). The assay can be described thus: compounds binding epidermal growth factor receptor – biochemical, small-molecule microarray, 635 nm fluorescence, primary screen (AID 1104).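 Note: score merges 667 nm emission intensity with spot signal to noise over triplicate slides.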 To be noted: EGFR binding, higher = more signal.
The target of assay [8] is Follistatin-related protein 3 (Homo sapiens) (UniProt O95633). In words: compounds binding follistatin-related protein 3 – biochemical, small-molecule microarray, 635 nm fluorescence, primary screen (AID 1105).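 Note: score merges emission near 667 nm and signal to noise per printed spot across three slides.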 To be noted: FSTL3 binding, higher = more signal.
Assay [9] addresses Dickkopf-related protein 1 (Homo sapiens) (UniProt O94907). In words: small molecules binding DKK1 protein – biochemical, small-molecule microarray, 635 nm fluorescence scan, primary screen (AID 1106).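 Note: score merges emission near 667 nm with signal to noise over three replicate slides.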 The note with it: higher = more signal.
In assay [10] the test system is Inhibin beta A chain (activin A). In words: small molecules binding activin A – biochemical, small-molecule microarray, 635 nm fluorescence scan, primary screen (AID 1107).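 Note: mouse activin A protein probed at 4.33 µg/mL on printed slides; score merges bound-protein fluorescence near 667 nm with spot signal-to-noise.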 The note with it: INHBA, higher = more signal.
For assay [11], the system named is Human papillomavirus type 1a protein E7 (residues 44-93). The assay can be described thus: small molecules binding HPV E7 44-93 – biochemical, small-molecule microarray, residues 44-93, 635 nm fluorescence, primary screen (AID 1108).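 Note: E7 fragment applied at 1 µg/mL in TBST for 1 h at 4 C; score combines spot fluorescence with its signal to noise ratio.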 The note with it: fluorescence 635 nm, higher = more signal.
Assay [12] is described as follows: hepatitis C replication reporter changes, two-sided – Huh7 cells, luciferase reporter, HCV replication inhibitor project, primary screen (AID 1109).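 Note: huh7 hepatoma cells harbouring a luciferase neomycin HCV replicon reporter; luciferase luminescence as measure of HCV replicon replication; test concentration not given here.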 To be noted: Huh7 HCV replicon luciferase reporter, 48 h; higher = more signal.
The target in assay [13] is Left-right determination factor 2 (Homo sapiens) (UniProt O00292). In words: small molecules binding LEFTY2 protein – biochemical, small-molecule microarray, 635 nm fluorescence scan, primary screen (AID 1110). To be noted: higher = more signal.
Assay [14] addresses Calmodulin-1 (Homo sapiens) (UniProt P0DP23). The assay can be described thus: small molecules binding calmodulin-1 with EGTA – biochemical, small-molecule microarray, Cy5-labelled CALM1, profiling panel (AID 1111).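 Note: labelled calmodulin applied in Tris saline Tween buffer holding calcium plus EGTA and DTT.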 To be noted: Cy5-CALM1 binding fluorescence, higher = more signal.
Assay [15] has the same target. In words: small molecules binding Ca-loaded calmodulin-1 – biochemical, small-molecule microarray, Cy5-labelled CALM1, plus calcium, artefact control for SMM control-protein annotation, profiling panel (AID 1112).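 Note: score merges spot fluorescence with signal to noise from triplicate slides.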 The note with it: Cy5-CALM1 binding fluorescence, higher = more signal.
Assay [16] can be described thus: probe aWnt5a binding to arrayed compounds – biochemical, biotinylated probe, 635/667 nm fluorescence, primary screen (AID 1113).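 Note: score merges 667 nm fluorescence intensity with signal-to-noise per printed feature.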 To be noted: small-molecule microarray, higher = more signal.
Assay [17] is described as follows: probe aShh binding to arrayed compounds – biochemical, biotinylated probe, 635/667 nm fluorescence, primary screen (AID 1114).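 Note: probe is biotin-labelled aShh protein from a stem cell growth factor screen; measures binding of labelled protein to compounds printed on the slide; score merges feature fluorescence at 667 nm with signal-to-noise.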 To be noted: small-molecule microarray, higher = more signal.
The nature of assay [18]: probe aNog binding to arrayed compounds – biochemical, biotinylated probe, 635/667 nm fluorescence, primary screen (AID 1115).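 Note: probe is biotinylated aNog protein used at 0.15 µg/mL for 1 h at 4 C; z-score combines 667 nm fluorescence of each spot with its signal to noise.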 The note with it: small-molecule microarray, higher = more signal.
For assay [19], the target named is Torsin-1A-interacting protein 1 (Homo sapiens) (UniProt Q5JTV8). The assay can be described thus: compound microarray binding of lysate hLAP1 – cell lysate, small-molecule microarray, COS7 lysate, 635/667 nm fluorescence, primary screen (AID 1116). To be noted: 635 nm fluorescence, higher = more signal.
The target in assay [20] is Alpha-bungarotoxin (Bungarus multicinctus) (UniProt P60615). In words: compounds binding labelled alpha-BTX control protein – biochemical, small-molecule microarray, Alexa647 label, 635/667 nm fluorescence, artefact control for SMM control protein annotation, profiling panel (AID 1117). To be noted: alpha-BTX-A647 binding fluorescence, higher = more signal.
Sequence of Alpha-bungarotoxin (Bungarus multicinctus) (P60615 whole entry, looked up): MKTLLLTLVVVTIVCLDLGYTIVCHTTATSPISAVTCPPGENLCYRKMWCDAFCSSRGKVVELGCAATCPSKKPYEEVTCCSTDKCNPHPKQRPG

Sequence of Epidermal growth factor receptor (Homo sapiens) (P00533 whole entry, looked up): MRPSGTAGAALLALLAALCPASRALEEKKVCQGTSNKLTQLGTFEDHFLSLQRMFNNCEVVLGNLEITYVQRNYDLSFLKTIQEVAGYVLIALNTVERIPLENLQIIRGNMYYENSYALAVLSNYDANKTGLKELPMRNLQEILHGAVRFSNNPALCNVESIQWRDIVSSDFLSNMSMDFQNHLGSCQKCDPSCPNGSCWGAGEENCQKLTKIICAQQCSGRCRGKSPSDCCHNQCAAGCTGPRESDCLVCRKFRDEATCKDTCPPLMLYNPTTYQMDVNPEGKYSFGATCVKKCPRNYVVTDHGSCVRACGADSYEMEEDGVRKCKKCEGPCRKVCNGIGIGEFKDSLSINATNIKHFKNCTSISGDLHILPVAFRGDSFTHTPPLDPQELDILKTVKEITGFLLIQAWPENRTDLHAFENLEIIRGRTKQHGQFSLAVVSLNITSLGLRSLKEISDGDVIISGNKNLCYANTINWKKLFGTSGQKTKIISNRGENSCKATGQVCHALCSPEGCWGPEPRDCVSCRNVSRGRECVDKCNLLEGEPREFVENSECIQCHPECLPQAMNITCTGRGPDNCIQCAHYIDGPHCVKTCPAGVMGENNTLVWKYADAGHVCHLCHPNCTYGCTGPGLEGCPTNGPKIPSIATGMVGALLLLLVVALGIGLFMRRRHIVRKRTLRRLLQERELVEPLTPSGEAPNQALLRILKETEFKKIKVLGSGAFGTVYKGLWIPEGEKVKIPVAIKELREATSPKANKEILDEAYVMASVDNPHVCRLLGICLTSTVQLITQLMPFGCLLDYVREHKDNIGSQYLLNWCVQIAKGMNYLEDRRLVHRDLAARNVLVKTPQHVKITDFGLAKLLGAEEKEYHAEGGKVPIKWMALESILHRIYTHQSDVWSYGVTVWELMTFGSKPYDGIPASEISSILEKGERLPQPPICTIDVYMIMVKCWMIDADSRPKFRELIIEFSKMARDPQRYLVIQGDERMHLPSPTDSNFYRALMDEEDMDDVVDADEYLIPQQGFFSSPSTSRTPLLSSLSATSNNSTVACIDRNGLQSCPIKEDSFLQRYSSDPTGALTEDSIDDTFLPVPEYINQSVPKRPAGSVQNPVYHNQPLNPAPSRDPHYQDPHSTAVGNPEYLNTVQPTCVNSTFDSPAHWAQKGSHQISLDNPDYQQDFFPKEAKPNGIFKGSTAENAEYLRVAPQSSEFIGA
Sequence of Dickkopf-related protein 1 (Homo sapiens) (O94907 whole entry, looked up): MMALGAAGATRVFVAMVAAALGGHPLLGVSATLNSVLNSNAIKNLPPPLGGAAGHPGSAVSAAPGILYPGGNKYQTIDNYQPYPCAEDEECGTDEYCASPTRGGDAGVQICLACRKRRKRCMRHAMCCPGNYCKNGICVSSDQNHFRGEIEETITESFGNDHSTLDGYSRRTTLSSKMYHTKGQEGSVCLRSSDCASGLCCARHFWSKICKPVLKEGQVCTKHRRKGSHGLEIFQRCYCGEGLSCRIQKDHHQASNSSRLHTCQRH
Sequence of Torsin-1A-interacting protein 1 (Homo sapiens) (Q5JTV8 whole entry, looked up): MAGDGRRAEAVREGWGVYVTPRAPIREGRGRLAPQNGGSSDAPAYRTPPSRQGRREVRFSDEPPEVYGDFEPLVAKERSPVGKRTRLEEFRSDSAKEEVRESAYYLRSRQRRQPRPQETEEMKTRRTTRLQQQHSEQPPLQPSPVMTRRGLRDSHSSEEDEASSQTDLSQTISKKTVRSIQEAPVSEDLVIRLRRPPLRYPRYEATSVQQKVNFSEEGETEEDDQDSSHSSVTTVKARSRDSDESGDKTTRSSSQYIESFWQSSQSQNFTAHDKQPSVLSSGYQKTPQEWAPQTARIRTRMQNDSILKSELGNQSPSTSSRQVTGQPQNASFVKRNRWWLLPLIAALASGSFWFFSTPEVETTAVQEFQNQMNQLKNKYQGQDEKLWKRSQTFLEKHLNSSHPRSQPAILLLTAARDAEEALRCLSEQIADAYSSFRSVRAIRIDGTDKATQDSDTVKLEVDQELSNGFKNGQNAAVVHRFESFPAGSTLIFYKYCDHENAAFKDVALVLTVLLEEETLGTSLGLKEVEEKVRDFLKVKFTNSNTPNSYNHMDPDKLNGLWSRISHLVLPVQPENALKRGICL
Sequence of Left-right determination factor 2 (Homo sapiens) (O00292 whole entry, looked up): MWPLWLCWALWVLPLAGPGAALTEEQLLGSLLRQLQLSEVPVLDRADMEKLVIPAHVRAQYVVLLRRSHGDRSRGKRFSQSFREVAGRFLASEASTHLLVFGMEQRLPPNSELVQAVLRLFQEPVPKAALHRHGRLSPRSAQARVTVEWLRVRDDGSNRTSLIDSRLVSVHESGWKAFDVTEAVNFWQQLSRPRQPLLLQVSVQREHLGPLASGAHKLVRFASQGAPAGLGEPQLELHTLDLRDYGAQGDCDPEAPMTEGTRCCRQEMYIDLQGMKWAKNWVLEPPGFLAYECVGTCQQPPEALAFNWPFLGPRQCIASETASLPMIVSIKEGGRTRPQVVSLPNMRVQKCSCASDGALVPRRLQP
Sequence of Follistatin-related protein 3 (Homo sapiens) (O95633 whole entry, looked up): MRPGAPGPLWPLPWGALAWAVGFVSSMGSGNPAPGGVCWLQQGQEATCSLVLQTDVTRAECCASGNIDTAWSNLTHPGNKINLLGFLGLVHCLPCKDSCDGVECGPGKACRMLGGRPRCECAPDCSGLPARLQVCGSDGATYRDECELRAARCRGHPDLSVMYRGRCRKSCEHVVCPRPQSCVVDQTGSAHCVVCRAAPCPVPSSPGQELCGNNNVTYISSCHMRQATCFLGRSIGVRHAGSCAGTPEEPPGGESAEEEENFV
Sequence of Fibroblast growth factor 10 (Homo sapiens) (O15520 whole entry, looked up): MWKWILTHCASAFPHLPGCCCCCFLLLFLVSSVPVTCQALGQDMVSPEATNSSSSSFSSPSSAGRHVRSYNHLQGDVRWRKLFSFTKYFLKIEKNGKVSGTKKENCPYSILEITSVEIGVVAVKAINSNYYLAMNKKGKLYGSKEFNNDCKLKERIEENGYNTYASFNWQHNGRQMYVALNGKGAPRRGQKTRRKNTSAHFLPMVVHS

As for `CC1CC/C=C\[C@H]2OC34C=CCN(c5ccc(Cl)cc5)C(=O)[C@H]3N(CCO)C(=O)[C@]4(C)C2C(=O)O1` (stereo not given in full), the composite z-score is 0.111 in assay [1]; -0.197 in assay [2]; 0.693 in [3]; -0.379 in [5]; -0.15 in [6]; -0.483 in assay [7]. Moreover, the composite z-score in [8] was -0.646; in assay [9] it was -1.46; in [10], 1.27; in assay [11], -1.01; in [13], -1.1; in assay [14], -0.795. For the same molecule, the composite z-score in assay [15] was -0.633; in assay [16], -0.124; in assay [17] it was -0.367; in assay [18], -0.342; in [19], -0.485; in [20], -0.445. For the same molecule, the results for the z-score in assay [4] and in [12] were 0.568 (inactive) and -1.35, respectively.
On to `COCCOC(=O)N1C(=O)[C@@]2(c3cc(C#Cc4ccc(OC)cc4)ccc31)[C@H](C(N)=O)[C@H]1C(=O)O[C@H](c3ccccc3)[C@H](c3ccccc3)N1[C@@H]2c1ccccc1OCCO`, for which the composite z-score in [1] is 1.48; in [2], 0.714; in assay [3], 0.634; in assay [5], 1.12; in assay [6] it was 1.21; in [7], 0.824. Also, the composite z-score was 0.93 in assay [8]; 0.705 in assay [9]; 0.312 in assay [10]; 1.33 in [11]; 0.738 in assay [13]; 2.22 in assay [14]. Further, the composite z-score in [15] was 0.618; in [16], -0.0134; in assay [17] it was -0.0988; in assay [18], 0.168; in assay [19], 2.3; in assay [20], 2.97. The values for the z-score in assay [4] and in [12] were -0.265 (inactive) and -1.49, respectively.
Take `C=CCNC(=O)[C@@H]1[C@H]2C(=O)O[C@H](c3ccccc3)[C@H](c3ccccc3)N2[C@H](c2ccc(OCCO)cc2)[C@@]12C(=O)Nc1ccc(C#Cc3ccc(OC)cc3)cc12`: the composite z-score in [1] amounted to 1.28; in [2] it was 0.707; in [3], 0.792; in [5], 0.939; in assay [6], 1.29; in assay [7] it was 0.641. Also, the composite z-score in [8] was determined as 1.25; in assay [9], 1.07; in assay [10] it was 0.746; in [11], 0.14; in assay [13] it was 0.849; in [14], 1.63. Besides, the composite z-score turned out to be 0.0791 in assay [15]; 0.0597 in assay [16]; 0.366 in assay [17]; 0.201 in assay [18]; 0.781 in assay [19]; 2.88 in assay [20]. Also, the z-score was -0.476 (inactive) in assay [4] and -1.87 in [12].
On to `C=CCNC(=O)[C@H]1[C@@H]2C(=O)O[C@@H](c3ccccc3)[C@@H](c3ccccc3)N2[C@@H](c2ccc(OCCO)cc2)[C@]12C(=O)N(C(=O)OCCOC)c1ccccc12`, for which the composite z-score in [1] worked out at 1.57; in assay [2] it was 0.192; in assay [3] it was 0.299; in assay [5], 0.942; in assay [6], 1.31; in assay [7], 0.461. Besides, the composite z-score in [8] stood at 1.25; in [9] it was 0.497; in assay [10], 0.247; in [11] it was 0.379; in assay [13] it was 0.666; in assay [14], 1.06. Moreover, the composite z-score is 0.0523 in assay [15]; -0.14 in assay [16]; -0.0056 in assay [17]; -0.0681 in [18]; 0.985 in assay [19]; 1.66 in assay [20]. In addition, the values for the z-score in [4] and in assay [12] were -1.04 (inactive) and -1.49, respectively.
Regarding `CC(C)N1C(=O)c2ccccc2[C@](C)(C(=O)NCc2ccccc2)[C@@H]1c1ccc(CO)cc1`, the composite z-score in assay [1] was 0.758; in assay [2], 0.234; in [3] it was 0.849; in assay [5], -0.44; in assay [6], -0.329; in assay [7], -0.587. Also, the composite z-score is -0.615 in [8]; -1.16 in assay [9]; 0.288 in assay [10]; -0.375 in [11]; -1 in [13]; -0.742 in [14]. The composite z-score in assay [15] was -0.514; in assay [16] it was -0.0735; in assay [17], -0.19; in assay [18], -0.141; in [19], 1.13; in [20] it was -0.491. Further, the z-score in [4] is 0.0799 (inactive); in assay [12], 0.0554.
